# Pf growth 48h – P. falciparum growth inhibition at 48 hours (one generation) | P. falciparum luciferase growth in erythrocytes, 48 h | Potency, µM (titrated, usually from 28.7 µM), inactives show at the top dose activity change, negative = inhibition, hits mostly inhibitors | 310,000 compounds, 5.9% hits | AID 504832; active means well fitted inhibition curve with a large enough effect; inconclusive means small, poorly fitted or top-dose-only effect, or another doubt; inactive means no such curve, though single readings can be large or run the other way; further: potency means the concentration at half of the fitted maximal effect; on the % scale 0 is the no-effect control and ±100 the full control effect
#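 A one-generation exposure of luciferase-tagged malaria parasites in RPMI 1640/Albumax erythrocyte culture, 37 C and 5% CO2. Inhibition is inferred from decreased luminescence after adding detection reagent.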
# SARS PLP yeast – SARS-CoV PLP inhibition in yeast | Potency, µM (highest dose often 32.9 µM), for the others: at the highest dose activity, positive = growth rescue, most hits filed as activators | S. cerevisiae expressing SARS-CoV PLpro, growth rescue | 330,000 compounds, 0.19% hits | AID 485353; further: potency means the concentration at half of the fitted maximal effect; 0% is about no effect; nearly all actives have a fitted effect of over 55% in size
# Shiga inhibitor – Shiga toxin inhibition; Vero cells, Shiga toxin protein synthesis inhibition reporter; inhibition, % at 38.7 µM; 290,000 compounds, 9.2% hits; AID 2315; in the data active means inhibition mostly above about 28%, no sharp cut-off; inactive means mostly below about 43%; further: 0% is about no effect
# Cycloheximide cs – affects cycloheximide protein synthesis inhibition readout, counter-screen; cell reporter, cycloheximide protein synthesis inhibition counterscreen; max response, %; 300,000 compounds, 12% hits; AID 2314; in the data active means max response mostly above about 13%, no sharp cut-off; inactive means mostly below about 14%; further: read at 38.3 µM for the half of the compounds with a filed dose; 0% is about no effect
# NS1 inh – inhibitors of influenza NS1 protein function | Potency, µM (highest dose often 46.1 µM), inactives show at the highest dose activity, positive = more growth | 270,000 compounds, 0.4% hits | AID 2326; further: potency means the concentration at half of the fitted maximal effect; actives are rising curves; nearly all actives have a fitted effect of over 50% in size
#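 Read-out: OD600 growth recovery of NS1-expressing budding yeast. Cells grown overnight at 30C in -URA glucose medium, washed, resuspended and diluted 1:100 in 2% galactose assay medium, pH 6.0. Same strain lacking NS1 served as positive control.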
# Pf growth 96h – P. falciparum growth inhibition at 96 hours | P. falciparum luciferase reporter growth, 96 h | Potency, µM (titrated, usually from 28.7 µM), for inactives: top-dose activity change, negative = inhibition, hits mostly inhibitors | 320,000 compounds, 6.9% hits | AID 504834; active means well fitted inhibition curve with a large enough effect; inconclusive means small, poorly fitted or top-dose-only effect, or another doubt; inactive means no such curve, though single readings can be large or run the other way; further: potency means the concentration at half of the fitted maximal effect; on the % scale 0 is the no-effect control and ±100 the full control effect
#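 Plates of compound plus infected erythrocytes (2% hematocrit, 0.05% parasitemia final) incubate 96 hours, 37 C, 5% CO2. Detection reagent added; reduced luminescence from the parasites' luciferase reporter flags inhibition.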
# NS1 inh valid – validation of influenza NS1 protein function inhibitors; activity change, negative = inhibition, % at 32.9 µM; influenza NS1 function cell assay, 15-point titration; 1,400 tested, under 10 active; shares compounds with NS1 inh; AID 492980; further: 0% is about no effect
# Flu PR8 replic – influenza virus titer reduction, NS1 project; 95 compounds, 30% hits; shares compounds with NS1 inh; MDCK infected influenza A/PR/8/34, virus titer TCID50; hits give low values; virus titer (log TCID50), log10 TCID50 at 5 µM; call rule not given here
# * = called active by the depositor; u = inconclusive; x = no result given; [ ] = dose if it differs, or a comment. Hits are enriched below; roughly 21% of the tested compounds scored in any of these assays. Unless noted, the call rests on the fitted dose curve.
SMILES,Pf growth 48h,SARS PLP yeast,Shiga inhibitor,Cycloheximide cs,NS1 inh,Pf growth 96h,NS1 inh valid,others
C=CCn1c(SCc2ccccc2)nc(O)cc1=O,x,-8%,5,4,6.3µM*,-55%,31,
Cc1[nH]c2ccccc2c1C(O)CN1CCN(c2cccc(C(F)(F)F)c2)CC1 (stereo not drawn),u,-13%,-8,10,u,u,u,
CN(C)C(=O)CCc1ccc2c3c([nH]c2c1)[C@]1(CCC2CCCC2)[C@@H](C(=O)N2CCOCC2)C[C@H](CC(=O)NCCC2=CCCCC2)C(=O)N1CC3,x,4%,x,x,x,x,x,
Cc1cc2nc(-c3ccc(SCC(=O)Nc4ccc5c(c4)OCCO5)nc3)[nH]c2cc1C,u,-8%,157*,48*,1.3µM*,2.9µM*,-1,
CCCCn1c(O)c(C(CC)=Nc2cccc(C(=O)O)c2)c(=O)[nH]c1=O,32%,5%,8,1,-14%,17%,x,
CCCCn1c(=O)cc(O)c2ccccc21,-7%,-4%,-16,-3,10µM*,-17%,27,
O=C(CSc1nnc(-c2ccc(O)cc2)n1-c1ccccc1)CC(=O)Nc1ccccc1,-18%,-4%,-7,7,10µM*,-12%,23,
Cc1ccc(-n2c(SCC(=O)Nc3ccc4c5c(cccc35)CC4)nc(O)c(C)c2=O)cc1,10%,3%,7,4,7.9µM*,15%,38,
C[C@]12Cc3cn4c(nc3C=C1CCC1C2CC[C@@]2(C)[C@H]1CC[C@@]2(O)C#N)nc1ccccc14 (stereo partly drawn),x,x,x,x,40µM*,x,u,
O=C(Nc1ccc(Cl)c(S(=O)(=O)N2CCCCC2)c1)c1cnccn1,u,-11%,x,x,x,u,x,
O=C(COC(=O)Cn1cnc2ccccc2c1=O)Nc1ccccc1Sc1ccc(Cl)cc1,-1%,-13%,-8,0,-12%,12%,x,
Cc1c(Cc2ccccc2)c(=O)oc2cc(OCC(=O)c3ccccc3)ccc12,10%,20%,-7,-7,-3%,-28%,x,
C[C@H](NC(=O)c1nc[nH]c1C(=O)N[C@@H](Cc1ccccc1)C(=O)OCc1ccccc1)C(=O)OCc1ccccc1,u,4%,-3,1,7.9µM*,u,17,
CCOC(=O)N1CCN(Cc2nc(N)nc(Nc3ccc(C)cc3C)n2)CC1,1%,14%,16,-4,-3%,68%,x,
O=C(CSc1nnnn1-c1ccccc1)CC(=O)Nc1ccc(Cl)cc1,-40%,-5%,17,8,2.5µM*,-8%,10,
CN(C(=O)CSc1nnc(-c2c[nH]c3ccccc23)n1C1CC1)C1CCS(=O)(=O)C1 (stereo not drawn),-11%,1%[6.58 µM],x,x,x,u,x,
Cn1c(CCN2CCCCC2)nc2cc(NS(=O)(=O)c3ccc(Cl)cc3)ccc21,2.1µM*,7%,-4,7,0.89µM*,3%[5.75 µM],-23,
C/C(CC(=O)Nc1cccc(F)c1)=N\NC(=O)c1ccncc1,6%,18%,28,10,u,98%,x,
CC1CCN(C(=O)Cn2c(=O)oc3ccccc32)CC1,14%,-2%,-5,3,3.5µM*,0%,-2,
COc1ccc(C(C)=O)cc1COc1cccnc1[N+](=O)[O-],-5%,0%,2,2,u,1%,-6,
O=C1C(c2ccncc2)=C(O)c2ccccc21,132%,-1%,12,26*,0.25µM*,-7%,-3,
Cc1sc(NC(=O)c2sc3nc4c(C)cccc4cc3c2N)c(C#N)c1C,u,4%,37*,19*,u,u,5,
CCOc1ccc(NC(=S)N2CCc3cc(OC)c(OC)cc3C2COc2ccc3c(C)cc(=O)oc3c2)cc1 (stereo not drawn),u,u,-12,2,11µM*,u,11,
Cc1c(CC(=O)NCCCCCC(=O)O)c(=O)oc2cc3c(cc12)CCC(C)(C)O3,-9%,-2%,-5,-2,2%,u,x,
CC1CCC2(CC1)NC(=O)N(Cc1nc(-c3ccccc3)no1)C2=O (stereo not drawn),6%,-1%,11,6,8.9µM*,x,-1,Flu PR8 replic=8.5
SMILES,Pf growth 48h,SARS PLP yeast,Shiga inhibitor,Cycloheximide cs,NS1 inh,Pf growth 96h,NS1 inh valid,others
CCn1nc(C(=O)NNC(=O)c2ccccc2)c2ccccc2c1=O,47%,-13%,x,x,x,-16%,x,
C/C(=N\NC(=O)Cc1c(C)[nH][nH]c1=O)c1cccc(Br)c1,-4%,1%,14,-3,4%,u,x,
Cc1ccc(OCCOCCOc2cccc3cccnc23)c(Br)c1,-14%,2%,9,-1,-80%,-6%,x,
Cc1cc(Cl)ccc1OC(C)C(=O)Nc1ccc([N+](=O)[O-])cn1 (stereo not drawn),0%,-58%,3,-4,-18%,-5%,x,
O=c1c2cc(Br)ccc2[nH]c(=S)n1Cc1ccccc1,u,-2%,-12,7,-1%,-4%,x,
CN(C)c1ccc(C(=S)N2CCN(c3ccc([N+](=O)[O-])cc3)CC2)cc1,-1%,0%,4,7,0%,-6%,x,
NS(=O)(=O)c1ccc(CCNC(=O)c2ccc3c(=O)n4c(nc3c2)CCCCC4)cc1,x,2%,x,x,x,x,x,
Oc1cccc(/C=N/Nc2nn3cnnc3c3ccccc23)c1,12%,-3%,24,-2,-3%,4%,x,
Cc1ccc(N=CC2=C(O)CC(c3ccc(Cl)cc3)CC2=O)cc1 (stereo not drawn),9%,15%,-5,-4,18%,-15%,x,
O=C(NCCc1ccccc1)C1CC(=O)N(CCc2ccccc2)C1 (stereo not drawn),31%,4%,10,10,-5%,u,x,
CC(C(=O)NC(=O)NC1CCCCC1)N1CCN(C(c2ccccc2)c2ccccc2)CC1 (stereo not drawn),u,2%,-7,-4,3%,x,x,
Cc1ccc(NC(=O)C(Nc2cccc(C)c2)c2ccccc2)cc1 (stereo not drawn),-26%,-42%,-83,22*,u,u,u,
O=C(C1CCOCC1)N1CCCC(N2CCN(c3ccc(F)cc3)CC2)C1 (stereo not drawn),-11%,3%,-8,12,9%,9%,x,
CCn1c(/C=C/c2c(C)[nH]c3ccccc23)nc2ccccc2c1=O,1%,17%,10,7,9%,30%,x,
CCCOc1ccc(-c2cnc(SCC(N)=O)nc2N)cc1,1%,-1%,22,14,8.9µM*,x,11,
COc1ccc(Cl)cc1NC(=O)C(C)N1CCN(c2ccccn2)CC1 (stereo not drawn),0%,-4%,-6,-3,-39%,0%,x,
CCCOc1ccc(C2NC(=S)NC(c3ccccc3)=C2C(=O)Nc2ccc(C)cc2)cc1OC (stereo not drawn),2.6µM*,7%,0,13,13µM*,-21%,0,
CCCCOc1ccc(C(=O)Nc2ccc(N3CCN(C)CC3)cc2)cc1,u,2%,-14,-2,14%,0%,x,
